A549 tox = counter-screen for Nrf2 inhibitors: cytotoxicity in A549 cells; 390,000 tested, 0.16% active; AID 504648; A549 ARE-Fluc cells, CellTiter-Fluor viability, 18-24 h; Potency, µM (titrated, usually from 46 µM), for the others: at the highest dose activity change, negative = cytotoxicity, most hits filed as inhibitors; also: potency is read from the fitted curve at half-maximal effect; % is scaled to controls: 0 for no effect and ±100 for the full control effect
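A549 ARE-Fluc cells in 5% FBS OPTI-MEM, 5000 cells/well, rested 2 h then exposed to compounds in concentration-response for 18-24 h at 37 °C. Viability by CellTiter-Fluor fluorescence (Ex 405/Em 525) after 30 min; luciferase luminescence (BugLite, 15 min, RT) read afterwards.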
LDHA block = inhibitors of human lactate dehydrogenase A; purified LDHA, NADH/diaphorase-resazurin fluorescence; hits give low values; activity change, % (values are at about 110 or 230 µM); 480,000 tested, 0.15% active; in the data active = activity change below about -30%; inconclusive = mostly about -25% to -30%;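 also: plate controls were DMSO wells for no effect and wells without enzyme for full effect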
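Human LDH5 at 2 nM final in Tris HCl pH 7.4 with 0.06 mM NADH and 0.2 mM pyruvate, reacted 5 minutes at room temperature. Remaining NADH coupled via diaphorase/resazurin; resorufin fluorescence read at 0 and 20 minutes, normalized to enzyme-free and DMSO wells.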
Nrf2 activator = Nrf2 pathway activation; AREc32 ARE-luciferase reporter (MCF7-derived line), luminescence, 24 h; 410,000 tested, 0.31% active; Potency, µM (doses to about 46.1 µM), for inactives: at the top dose activation, usual class: activators; also: potency is read from the fitted curve at half-maximal effect; % of control where 0% means no effect; nearly all actives have a fitted effect of over 65% in size
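ARE-driven firefly luciferase activity in AREc32 cells measured after a 24 hr compound exposure at 37 deg C, using Steady-Glo reagent and a 30 min room-temperature hold.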
Nrf2 block = blocks Nrf2 signaling; A549 ARE-Fluc reporter, luciferase luminescence, 18-24 h; Potency, µM (series often up to 46 µM), inactives show at the highest dose activity change, negative = inhibition, usual class: inhibitors; 360,000 tested, 2.1% active; also: potency is read from the fitted curve at half-maximal effect; % is scaled to controls: 0 for no effect and ±100 for the full control effect; nearly all actives have a fitted effect of over 60% in size
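Concentration-response testing used A549 ARE_Fluc cells at 5000 cells/well. Following an 18-24 h compound incubation, viability was read by fluorescence (Ex 405/Em 525) and luciferase output by luminescence.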
mIDH1 inhibitor = inhibitors of human mutant IDH1 R132H. O75874. IDH1-R132H enzyme, NADPH consumption, diaphorase/resazurin fluorescence. Potency, µM (highest dose often 76.6 µM), inactives show at the highest dose activity change, negative = inhibition, hits mostly inhibitors. 390,000 tested, 0.093% active. AID 602179; also: potency is read from the fitted curve at half-maximal effect; % is scaled to controls: 0 for no effect and ±100 for the full control effect; nearly all actives have a fitted effect of over 65% in size
Target sequence (O75874 whole entry R132H, stated change not applied): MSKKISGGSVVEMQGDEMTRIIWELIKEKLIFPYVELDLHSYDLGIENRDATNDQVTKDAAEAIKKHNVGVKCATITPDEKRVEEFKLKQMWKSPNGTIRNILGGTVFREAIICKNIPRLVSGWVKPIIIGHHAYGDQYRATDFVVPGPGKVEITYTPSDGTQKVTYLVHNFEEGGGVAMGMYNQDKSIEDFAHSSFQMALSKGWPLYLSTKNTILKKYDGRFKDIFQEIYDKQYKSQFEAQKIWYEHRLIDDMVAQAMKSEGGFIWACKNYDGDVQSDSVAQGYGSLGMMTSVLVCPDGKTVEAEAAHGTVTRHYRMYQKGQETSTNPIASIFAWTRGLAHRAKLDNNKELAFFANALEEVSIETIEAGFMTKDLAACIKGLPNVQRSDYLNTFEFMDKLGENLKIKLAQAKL
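IDH1-R132H (0.5 ug/mL) preincubated 30 min with compound, then NADPH (0.016 mM) and alpha-KG (2 mM) added; 80 min at RT, pH 7.5. Remaining NADPH coupled via diaphorase/resazurin to fluorescence (540/590 nm); concentration-response curves normalized to no-enzyme control.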
ALOX12 inh = inhibitors of human 12S-lipoxygenase ALOX12; purified 12hLO, xylenol orange hydroperoxide absorbance; 580,000 tested, 1.1% active; P18054; Potency, µM (highest dose often 108 µM), inactives show at the highest dose activity change, negative = inhibition, hits mostly inhibitors; AID 1671190; also: potency is read from the fitted curve at half-maximal effect; % is scaled to controls: 0 for no effect and ±100 for the full control effect
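Purified human 12hLO (150 nM final) in 25 mM Hepes, 0.01% Triton X-100, pH 7.0 was preincubated 15 min at room temperature with compound. Then 40 uM arachidonic acid was added, 30 min. Hydroperoxide was read by Fe-XO absorbance ratio 573/405 nm.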
* marks the source's active call; other numbers are inactive results; u = inconclusive; x = no result given; [ ] = another dose, or the depositor's remark. A selection: hits, their analogues and other compounds. The true share with any hit is near 2.7%. Unless noted, calls follow the shape of the dose curve; as a rule, active = well fitted curve in the direction sought with a large enough effect; inconclusive = small, poorly fitted or top-dose-only effect, or another doubt; inactive = no such curve, though single readings can be large; an effect the other way counts as inactive or inconclusive.

SMILES | A549 tox | LDHA block | Nrf2 activator | Nrf2 block | mIDH1 inhibitor | ALOX12 inh
COc1cc(-c2csc(NC3CC3)n2)ccc1OC(F)F | x | -13 | x | x | x | 25µM*
CCCOc1ccc(CNC(=O)CCCn2ncn3c(cc4sc(CC)cc43)c2=O)cc1 | u | -8 | -2% | 23µM* | -15% | 0%
Cc1ccc(CC2S/C(=N/N=C/c3ccco3)NC2=O)cc1 (stereo not given) | 12% | -6 | 4.5µM* | 1% | 7% | -1%
CC(C)(C)c1ccc(C(=O)Nc2cc(-c3ccccc3)nn2-c2ccccc2)cc1 | -8% | -3 | -1% | x | 6% | -19%
COc1cccc(CC2(CO)CCCN(C/C=C/c3ccccc3OC)C2)c1 (stereo not given) | u | -4 | 0% | -6% | 1% | -24%
CC(C)n1c(-c2ccc(C(C)(C)C)cc2)n[nH]c1=S | -17% | -1 | 0% | u | 4% | 16µM*
CCCc1nnc2sc(C(C)(C)Oc3ccc(Cl)cc3)nn12 | x | 10 | x | x | x | -1%
Cc1cccc(-n2c(=S)[nH]c3sc4c(c3c2=O)CCc2ccccc2-4)c1 | 3% | 3 | 3% | 1% | -5% | 16µM*
O=C(NCCCN1CCCCC1)c1ccc2c(c1)NC(=O)c1ccccc1S2 | 0% | -4 | -1% | 18% | -4% | -22%
O=C(Nc1sc2c(c1C(=O)NCC1CCCO1)CCCC2)c1cccs1 (stereo not given) | -14% | -1 | 5% | 21µM* | 2% | 18%
Cc1cc(C)cc(OCc2nnc(SCC(=O)NC3CCCCCC3)n2C)c1 | x | -7 | x | x | x | -9%
O=C1c2ccccc2NC(c2ccc(-c3ccc(Br)cc3)o2)N1O (stereo not given) | -2% | -2 | 3% | x | 11% | 20µM*
Cc1ccc2c(c1)[C@H]1[C@H](CO2)[C@H](c2ccccc2)[C@]2(C)C(=O)N(C)CC(=O)N12 | -7% | -2 | 2% | 21µM* | -7% | u
O=C(C1CCC1)N(CCc1ccccc1)Cc1ccncc1 | x | -17 | x | x | x | 4%
O=C(COc1c(I)cc(Cl)c2cccnc12)NCC1CC1 | x | 4 | x | x | x | u
COC(=O)N1CCN(Cc2cc(=O)c3cc(F)ccc3[nH]2)CC1 | x | x | x | x | x | -54%
C[C@@H](NC(=O)C1CC1)c1c(-c2ccc(F)cc2)noc1C(=O)O | x | x | x | x | x | 50µM*
CNC(=O)C(C)Sc1nc2ccc(F)cc2c(=O)[nH]1 (stereo not given) | x | -1 | x | x | x | u
COc1cccc(/C=C2\SC(=O)N(CC(=O)NC3C=CS(=O)(=O)C3)C2=O)c1 (stereo not given) | 0% | -14 | 16µM* | 10% | -5% | 7%
COC(=O)c1cccc(NC(=S)N[C@@H]2C=C[C@@H](c3c(C)nn(-c4ccc(C(C)C)cc4)c3C)C2)c1 | x | x | x | x | x | 45µM*
O=C(/C(Cl)=C/Nc1ccccn1)C(F)(F)F | x | 4 | x | x | x | -9%
COc1ccc([N+](=O)[O-])cc1NC(=O)C(C)OC(=O)/C=C/c1ccco1 (stereo not given) | 12% | -7 | 13µM* | -19% | 4% | u
O=C1ON=C(c2ccccc2)/C1=C\c1ccco1 | -5% | 3 | 0% | -18% | 2% | 6.3µM*
CC(C)(C)SCCNC(=O)/C=C/c1cccc([N+](=O)[O-])c1 | 24% | -1 | 10µM* | 29% | 4% | -22%
CC(=O)Nc1ccc(Nc2cc(C)nc3c(-c4ccc(C)cc4)cnn23)cc1 | x | -19 | x | x | x | 2%
SMILES | A549 tox | LDHA block | Nrf2 activator | Nrf2 block | mIDH1 inhibitor | ALOX12 inh
COc1ccc(C(=O)Nc2cc3c(cc2N2CCCCC2)n(C)c(=O)n3C)cc1OC | -10% | -1 | 1% | u | 46µM* | 6%
Cc1ccc(NC(=O)COc2cccc(C)c2C)cc1S(=O)(=O)N1CCCCCC1 | -10% | -5 | 0% | 26µM* | 17% | -13%
O=C(C1=C(O)C(=O)N(CC2CCCO2)C1c1ccc(Cl)cc1Cl)c1ccco1 (stereo not given) | -9% | 0 | 1% | 2% | 0% | 40µM*
O=C1OC2(c3ccccc31)c1ccccc1-c1ccccc12 | -19% | -6 | 0% | -6% | 17% | 13%
NC(=S)NNc1ccc(Cl)c(Cl)c1 | -13% | 7 | 3% | -7% | -8% | 16µM*
CCc1cc(CC)n(-c2nc3c(c(=O)n(CCN4CCCCC4)c(=O)n3C)n2CC)n1 | x | -1 | x | x | x | 52%
O=C(O)CCCN1C(=O)/C(=C\c2ccc(-c3nc4ccccc4s3)o2)SC1=S | u | 1 | 16% | -29% | -4% | 40µM*
O=C1c2ccccc2S(=O)(=O)N1Cc1nc(-c2cccc(Br)c2)cs1 | x | 3 | x | x | x | -43%
Cc1ccc(N(CC(=O)N2CCc3ccccc3C2)S(C)(=O)=O)cc1Cl | x | 7 | x | x | x | -47%
O=C(Nc1ccccc1)N1CCn2c(nn(-c3ccc(C(F)(F)F)cc3)c2=O)C1 | x | x | x | x | x | -15%
O=C(NCc1cccs1)c1ccc(CSc2nc3cccnc3n2Cc2ccc(F)cc2)cc1 | -19% | -6 | 1% | 18µM* | -6% | -12%
O=C(Nc1ccc(F)cc1)c1nc(S(=O)(=O)Cc2ccccc2)ncc1Cl | u | 1 | u | u | 6% | 10%
O=C(O)C(c1c[nH]c2cc(Cl)ccc12)N1CCN(Cc2cccc3ccccc23)CC1 (stereo not given) | x | -14 | x | x | x | u
O=CN1CCCCC1 | x | x | x | x | x | 6%[176 µM]
Cc1cc(C)c2c(CC(=O)O)c(C)[nH]c2c1 | 2% | 0 | 5% | u | 0% | 50µM*
COc1ccc(S(=O)(=O)Nc2ccc(C)cc2)cc1N(C)S(=O)(=O)c1ccc(Cl)cc1 | u | -9 | 5% | 18µM* | -4% | 25%
COc1ccc(/C=N/NC(N)=S)cc1 | -18% | -1 | 9% | 3% | 3% | 25µM*
S=C(Nc1ccccc1Oc1ccccc1)Nc1cccc(Cl)c1Cl | 17% | -8 | 0% | 0% | -4% | 35µM*
Cc1cc(NC(=O)C2CCCN2C(=O)Nc2cccc(Cl)c2)ccc1-n1cnnn1 (stereo not given) | -3% | -10 | -1% | 16µM* | 0% | -10%
O=C(O)Cc1sc(Nc2cccc3ccccc23)nc1-c1ccc(Cl)cc1 | -9% | 16 | 12% | u | -3% | 45µM*
CN(CCO)c1ccc(C=NNc2ccc([N+](=O)[O-])cc2S(=O)(=O)Nc2ccccc2C(=O)O)cc1 | u | -7 | 2% | -3% | 3% | 40µM*
COc1cccc(N2CCN(c3ncnc4c3nc3n4CCCCC3)CC2)c1 | -28% | -3 | -2% | u | 4% | 0%
